Source: PubChem BioAssay (National Center for Advancing Translational Sciences (NCATS))
This is a sample that favours compounds with a hit; in the whole collection about 9.2% have one here.
ELG1 repair inh: inhibitors of ELG1-dependent DNA repair in HEK293T cells | HEK293T ELG1-luciferase reporter, luminescence, 16 h; DNA damage induced by 5-fluorouridine | Potency, µM (series often up to 46.1 µM), actives largely listed as inhibitors | 2.3% of 330,000 active | AID 504467; note: nearly all actives have a fitted effect of over 55% in size
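In this reporter screen, reduction of luminescence relative to DMSO vehicle indicated activity. Compounds and 5-fluorouridine were added together to 2,000 cells per well, incubated for 16 hr at 37 °C, then developed with ONE-Glo.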
NPC1 prom act: activates the NPC1 promoter; Huh7 NPC1 promoter luciferase reporter, 24 h; Potency, µM (titrated, usually from 9.22 µM), hits mostly activators; 2.4% of 320,000 active; note: nearly all actives have a fitted effect of over 60% in size
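Stable NPC1-promoter luciferase Huh7 line; cpd (DMSO) 24 h, 37 °C, 5% CO2; Amplite luciferase reagent 10 min RT; luminescence readout. qHTS format.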
SMN2 splice enh: SMN2 splice variant enhancement. Potency, µM (top dose mostly 46.1 µM), actives largely listed as activators. 2.8% of 210,000 active. HEK293 SMN2-luciferase splicing reporter, luminescence, 30-36 h; note: nearly all actives have a fitted effect of over 55% in size
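HEK293 cells carry an SMN2 minigene-luciferase reporter in which exon 7 inclusion puts luciferase in frame. Cells were seeded at 2000 cells/well, attached for 10-12 hours, then exposed to compounds for 30-36 hours at 37C before ONE-Glo luminescence.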
ELG1 genotoxic: induces genotoxicity in HEK293T cells with luciferase-tagged ELG1 | AID 504466 | Potency, µM (doses to about 46 µM), usual class: activators | HEK293T ELG1-luciferase reporter, luminescence, 16 h | 1.3% of 330,000 active; note: nearly all actives have a fitted effect of over 60% in size
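HEK293T cells expressing luciferase-tagged ELG1 were exposed to compound or DMSO vehicle for 16 hr at 37 °C and 5% CO2. Luciferase activity was then measured with ONE-Glo after 30 min at room temperature.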
FLuc counter: firefly luciferase modulation, counter-screen for miR-21 project. purified FLuc, Km substrates, luminescence inhibition. 6.9% of 360,000 active. Potency, µM (series often up to 57.5 µM), hits mostly inhibitors. AID 588342; note: nearly all actives have a fitted effect of over 55% in size
Target sequence (P08659 whole entry, looked up): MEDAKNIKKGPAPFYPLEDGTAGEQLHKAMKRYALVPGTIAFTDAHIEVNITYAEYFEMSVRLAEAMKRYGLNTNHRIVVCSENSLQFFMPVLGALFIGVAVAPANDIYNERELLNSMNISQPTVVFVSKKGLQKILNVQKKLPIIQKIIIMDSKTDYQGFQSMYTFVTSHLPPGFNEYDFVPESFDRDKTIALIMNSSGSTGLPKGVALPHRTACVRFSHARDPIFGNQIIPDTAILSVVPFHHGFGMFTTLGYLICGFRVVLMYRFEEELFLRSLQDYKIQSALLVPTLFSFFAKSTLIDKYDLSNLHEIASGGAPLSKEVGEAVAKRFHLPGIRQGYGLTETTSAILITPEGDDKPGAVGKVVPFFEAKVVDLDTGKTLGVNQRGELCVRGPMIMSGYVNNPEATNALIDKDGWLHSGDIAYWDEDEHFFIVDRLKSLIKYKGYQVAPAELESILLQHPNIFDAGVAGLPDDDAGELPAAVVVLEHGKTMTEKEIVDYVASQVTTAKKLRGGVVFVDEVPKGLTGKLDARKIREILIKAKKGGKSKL
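Purified P. pyralis luciferase, 10 nM final, with Km-level 10 uM D-luciferin and 10 uM ATP in 50 mM Tris acetate pH 7.5, 10 mM Mg acetate, 0.01% Tween-20, 0.05% BSA; 6-point qHTS titration about 60 µM downward; luminescence read.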
Rab9 promoter act: activates the Rab9 promoter; Huh7 Rab9 promoter-luciferase reporter, luminescence, 24 h; Potency, µM (top dose mostly 9.22 µM), most hits filed as activators; 2.8% of 320,000 active; AID 485297; note: nearly all actives have a fitted effect of over 60% in size
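Steps: seed 1500 Huh7 Rab9-luc cells per well, rest 2 h at 37 °C; add compound in DMSO; incubate 24 h; add luciferase reagent, 10 min ambient; read luminescence.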
Hits are given with their value; [ ] = another dose, or the depositor's remark. Calls come from the whole dose curve; as a rule, active = well fitted curve in the direction sought with a large enough effect; inconclusive = small, poorly fitted or top-dose-only effect, or another doubt; inactive = no such curve, though single readings can be large; an effect the other way counts as inactive or inconclusive.

For COc1ccc(NC2=C(Cl)C(=O)N(CCc3ccccc3)C2=O)c(OC)c1 the results were ELG1 repair inh inconclusive, NPC1 prom act inactive, SMN2 splice enh inconclusive, ELG1 genotoxic inactive, FLuc counter inconclusive and Rab9 promoter act inactive.
Screening COc1ccc(OC)c(C(=O)COC(=O)COc2ccccc2)c1 returned ELG1 repair inh inactive and ELG1 genotoxic inactive.
For Cc1ccc2ccc3cc(C(=O)N4CCN(c5ccccc5)CC4)nc3c2[nH]1 the results were FLuc counter inactive.
Screening CCN(C(=O)CSc1nnc(-c2c[nH]c3ccccc23)o1)C1CCS(=O)(=O)C1 (stereo unspecified) returned ELG1 repair inh inactive, NPC1 prom act inactive, SMN2 splice enh inactive, ELG1 genotoxic inactive, FLuc counter inactive and Rab9 promoter act inactive.
`COCCNc1cc(C)nc2cc(-c3ccc(C)cc3)nn12` gave ELG1 repair inh inactive, NPC1 prom act inconclusive, SMN2 splice enh inactive, ELG1 genotoxic inconclusive, FLuc counter 6µM and Rab9 promoter act inconclusive.
Screening Cc1cc(N2CCOCC2)nc2ccccc12 returned ELG1 repair inh inconclusive, NPC1 prom act inactive, SMN2 splice enh inconclusive, ELG1 genotoxic inactive, FLuc counter inconclusive and Rab9 promoter act inactive.
`CCNC(=S)Nc1ccc(-c2nc3ccccc3[nH]2)cc1` gave ELG1 repair inh inconclusive, NPC1 prom act 3.2µM, ELG1 genotoxic inconclusive, FLuc counter 11µM and Rab9 promoter act 1.1µM.
For Nc1nnc(N2CCCCC2)s1 the results were ELG1 repair inh inactive, NPC1 prom act inactive, SMN2 splice enh inactive, ELG1 genotoxic inactive, FLuc counter inactive and Rab9 promoter act inactive.
COc1ccc(C(=O)N2c3ccccc3C(=O)OC2c2ccc3c(c2)OCO3)cc1 (stereo unspecified) was read as ELG1 repair inh inconclusive, NPC1 prom act inconclusive, SMN2 splice enh 12.6µM, ELG1 genotoxic inactive, FLuc counter 19µM and Rab9 promoter act inconclusive.
Screening N/C(=N\OC(=O)CCC1CCCC1)c1ccc(Cl)cc1 returned ELG1 repair inh inconclusive, NPC1 prom act inactive, ELG1 genotoxic inconclusive, FLuc counter 21µM and Rab9 promoter act inactive.
For COC(=O)c1ccc2c(c1)N(Cc1nc(-c3cccc(C)c3)oc1C)C(=O)C1CCCN21 (stereo unspecified) the results were ELG1 repair inh inactive, NPC1 prom act inactive, SMN2 splice enh 10µM, ELG1 genotoxic inactive, FLuc counter inactive and Rab9 promoter act inactive.
`O=C1c2ccccc2C(=O)C1c1ccc2ccccc2n1` gave ELG1 repair inh inconclusive, NPC1 prom act inconclusive, SMN2 splice enh 1µM, ELG1 genotoxic 0.13µM, FLuc counter 0.17µM and Rab9 promoter act 1µM.
`COc1ccc(-c2nc(-c3ccc(Br)o3)no2)cc1` gave ELG1 repair inh inconclusive, NPC1 prom act 0.63µM, SMN2 splice enh 10µM, ELG1 genotoxic 1.2µM, FLuc counter 0.95µM and Rab9 promoter act 0.45µM.
`Cc1cc(C(=O)COc2ccccc2C(N)=O)c(C)n1C1CC1` gave ELG1 repair inh inactive, NPC1 prom act inactive, SMN2 splice enh inactive, ELG1 genotoxic inactive, FLuc counter 15µM and Rab9 promoter act inconclusive.
`COc1ccc2occ(C(=O)c3ccc(N)cc3)c2c1` gave ELG1 repair inh inconclusive, NPC1 prom act 1.4µM, ELG1 genotoxic inconclusive, FLuc counter 6µM and Rab9 promoter act 0.63µM.
Screening CCOC(=O)CCc1c(C)c2ccc(OCC)c(C)c2oc1=O returned ELG1 repair inh inconclusive, NPC1 prom act inactive, SMN2 splice enh inactive, ELG1 genotoxic inactive, FLuc counter 12µM and Rab9 promoter act inactive.
Screening CCOC(=O)C(=O)Nc1cccc(C(=O)OCC)c1 returned ELG1 repair inh inactive, NPC1 prom act inactive, SMN2 splice enh inactive, ELG1 genotoxic inactive, FLuc counter inactive and Rab9 promoter act inactive.
`Fc1ccc(Cc2cn3cc(-c4ccc(Cl)cc4)nc3s2)cc1` gave SMN2 splice enh inconclusive and FLuc counter 0.6µM.
COc1ccc(C2C(C(N)=O)=C(C)Nc3nc(-c4ccccc4)nn32)cc1OC (stereo unspecified) was read as ELG1 repair inh inconclusive, NPC1 prom act inactive, SMN2 splice enh inactive, ELG1 genotoxic inconclusive, FLuc counter inactive and Rab9 promoter act inactive.
COc1ccc(N2Cc3cccc(C(=O)O)c3C2=O)cc1 was read as ELG1 repair inh inconclusive, NPC1 prom act inactive, SMN2 splice enh inactive, ELG1 genotoxic inactive, FLuc counter inactive and Rab9 promoter act inactive.
Screening N#CC(C#N)=c1ccc2c(c1)N1C3=C(CCCC3)CC3CCCCC31N=2 (stereo unspecified) returned ELG1 repair inh inactive, NPC1 prom act inactive, SMN2 splice enh inactive, ELG1 genotoxic inactive, FLuc counter 12µM and Rab9 promoter act inactive.
Screening CCCCNc1nc2c(S(=O)(=O)c3ccc(C)cc3)nnn2c2ccsc12 returned FLuc counter inactive.
`Oc1ccc(C=Nc2cccc3ncccc23)c(O)c1` gave ELG1 repair inh inactive, NPC1 prom act inactive, SMN2 splice enh inactive, ELG1 genotoxic inactive, FLuc counter inactive and Rab9 promoter act inactive.
Cc1ccsc1/C=N/N=C1\C(=O)Nc2ccccc21 was read as ELG1 repair inh inconclusive, NPC1 prom act inconclusive, SMN2 splice enh inactive, ELG1 genotoxic inactive, FLuc counter inconclusive and Rab9 promoter act inactive.
`O=C(Nc1nccs1)c1ccc(COc2ccccc2Cl)o1` gave ELG1 repair inh inactive, NPC1 prom act inactive, SMN2 splice enh inactive, ELG1 genotoxic inactive, FLuc counter inconclusive and Rab9 promoter act inactive.
O=C(Nc1ccccc1)c1cc2n(n1)C(C(F)(F)F)CC(C1CC1)N2 (stereo unspecified) was read as ELG1 repair inh inconclusive, NPC1 prom act 2.8µM, ELG1 genotoxic inconclusive, FLuc counter inactive and Rab9 promoter act 1.8µM.
`CCN(Cc1ccccc1)C(=O)c1cc(-c2ccccc2)n[nH]1` gave FLuc counter 15.1µM.
`CCCc1c(O)nc(SCC(=O)O)[nH]c1=O` gave ELG1 repair inh inactive, NPC1 prom act inactive, ELG1 genotoxic inactive, FLuc counter inconclusive and Rab9 promoter act inactive.
`CN(CCCN1CCOCC1)C(=O)c1ccc2nc(Cc3cccc(Cl)c3)oc2c1` gave ELG1 repair inh 15µM, NPC1 prom act inactive, ELG1 genotoxic inactive, FLuc counter inactive and Rab9 promoter act inactive.
`COc1ccc([C@H]2CC(=O)C=C(c3cc4ccccc4s3)C2)cc1OC` gave ELG1 repair inh inconclusive, NPC1 prom act inactive, ELG1 genotoxic inactive, FLuc counter inactive and Rab9 promoter act inactive.
